NSD2 HMT inh: inhibitors of human histone methyltransferase NSD2 | NSD2 peptide methylation, AlphaScreen, 120 min | inhibition, % at 12.5 µM | actives 0.54% (n = 310,000) | AID 743445; in the data active means inhibition above about 50%
Glyco luc inh: N-linked glycosylation inhibition. D54 ERlucT glycosylation luciferase reporter, 24 h; percent of 100 nM tunicamycin response. reporter increase, % at 12.5 µM. actives 0.23% (n = 360,000);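 active means mean luciferase reporter signal, scaled so untreated is 0 and the glycosylation-blocking control 100, at or above a set limit in every replicate; inconclusive means mean reaches the limit but not every replicate does; inactive means mean below the limit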;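 further: luciferase carries N-glycosylation sites so blocking glycosylation raises the light; 0% = median of neutral control wells and 100% = median of 100 nM tunicamycin wells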
Shn3 3UTR inh: reduces Shn3 3'UTR luciferase signal in osteoblasts. actives 0.52% (n = 360,000). AID 588674. Clone20 osteoblast Shn3 3'UTR firefly luciferase, 24 h. inhibition, % at 12.5 µM;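 active means mean inhibition of at least 75% with every replicate also reaching 75%; inconclusive means mean inhibition at least 75% but some replicate below; inactive means mean inhibition below 75%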;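 further: 0% = median of neutral control wells and 100% = pilot-screen positive control compound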
Env fusion inh: blocks HIV Env-driven cell-cell fusion; HeLa-JRFL Env/CEM21 cell fusion, luciferase; actives 1.1% (n = 360,000); inhibition, % at 12.3 µM; AID 651610;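 active means mean replicate inhibition score of at least 50 and every replicate individually at or above 50; inconclusive means only one of the two criteria met; inactive means mean below 50 and not all replicates reaching 50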;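 further: 0% = plate neutral controls and 100% = maraviroc near 300 nM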
PAX8 inh HTS: PAX8 transcriptional activity inhibition | RMG-I TPO-luciferase reporter, SteadyGlo, 24 h | inhibition, % at 12.6 µM | actives 1.2% (n = 360,000) | AID 652154;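 active means mean replicate inhibition at least 60% with every replicate also reaching 60%; inconclusive means only one of the two criteria is met; inactive means mean below 60% and not all replicates reaching 60%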;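 further: luciferase light reporting Pax8 driven TPO promoter activity; plate controls were median of neutral control wells for no effect and mitoxantrone controls for full effect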
EBV LMP1 NFkB: inhibitors of Epstein-Barr LMP1-induced NF-kappaB reporter. LMP1-induced NF-kappaB luciferase reporter cells, luminescence. inhibition, % at 12.5 µM. actives 0.69% (n = 350,000); in the data active means inhibition above about 41%; inconclusive means no clear call, values can overlap the other calls;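 further: 0% = neutral control wells and 100% = reference inhibitor control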
Starred values were filed as active, the others as inactive; ? = inconclusive; / = not tested or not shown; ! = not active in a repeat; [ ] = remark or other dose. Shown are actives, neighbours in structure and some others; about 2.8% of the full set was active somewhere.

SMILES	NSD2 HMT inh	Glyco luc inh	Shn3 3UTR inh	Env fusion inh	PAX8 inh HTS	EBV LMP1 NFkB
COc1ccc2c(c1)OC[C@H]1[C@H]2N2C(=O)c3ccc(F)cc3NC(=O)[C@@]2(C)[C@H]1c1ccccc1	/	19.7	-13.4	-11.2	41.5	-4.4
CC(C)NC(=O)N(C)C[C@@H]1OCCCC[C@@H](C)Oc2ccc(NS(=O)(=O)c3cn(C)cn3)cc2C(=O)N([C@H](C)CO)C[C@H]1C	/	/	/	1.3[16.7 µM]	-1.4	/
O=C(O)CN1C(=O)/C(=C\C(Br)=C\c2ccccc2)SC1=S	55.0*	0.4	-15.1	0.4	0.6	-57.6
Cc1ccc(S(=O)(=O)N(C)C[C@@H]2Oc3ccc(NC(=O)CCN4CCOCC4)cc3CC(=O)N([C@H](C)CO)C[C@@H]2C)cc1	/	/	/	/	0.8	/
CCN(Cc1cc(OC)c(OC)c(OC)c1)C(=S)Nc1cccc(SC)c1	0.4	-1.3	78.7	17.0	17.6	3.6
COc1ccc2c(c1)[C@H]1[C@H](CO2)[C@H](c2ccccc2)[C@]2(C)C(=O)Nc3ccc(Br)cc3C(=O)N12	/	40.8*	4.7	-17.3	-14.8	-18.6
COc1cccc(C(=O)N(Cc2ccccc2)Cc2cc3cc4c(cc3[nH]c2=O)OCCO4)c1	-0.2	2.8	-24.0	-21.9	/	1.1
Cc1ccc(S(=O)(=O)N(C)C[C@@H]2OCCCC[C@H](C)Oc3ccc(NS(=O)(=O)c4cccs4)cc3C(=O)N([C@H](C)CO)C[C@@H]2C)cc1	/	/	/	-60.9[16.7 µM]	66.8*	/
COc1cc(O)c(C(CCN2CCCCC2)c2ccc(N(C)C)cc2)c(OC)c1 (stereo not drawn)	/	-3.4	6.0	56.5*	-13.5	-7.2
N#Cc1c(N)n(C2OC(CO)C(O)C2O)c2ncnc(N)c12 (stereo not drawn)	/	-14.1	65.1	84.1*	108.7*	65.9*
CCOC(=O)[C@@H]1[C@H]2COc3ccc(Br)cc3[C@@H]2N2C(=O)N(c3ccc(Cl)cc3)C(=O)[C@@]12C	/	0.0	19.6	66.7*	4.6	8.2
CC12N=C3SCc4ccccc4CN3[C@H](c3ccccc3O1)[C@H]2CO	/	/	/	-9.5[16.7 µM]	18.3	/
COc1ccc(NC(=O)N(C)C[C@H]2OCCCC[C@H](C)Oc3ccc(NC(=O)c4ccncc4)cc3C(=O)N([C@@H](C)CO)C[C@@H]2C)cc1	/	/	/	-3.9[16.7 µM]	-29.6	/
O=C(O)/C=C/c1ccc(Cn2ccnc2)cc1	/	3.2	-5.7	12.4	-31.3	59.5*!
Nc1nc(=O)n(C2OC(CO)C(O)C2O)cc1F (stereo not drawn)	-1.6	-2.5	75.6	62.4*	33.0	/
CCC(=O)N(C)C[C@@H]1Oc2ncc(C#Cc3ccncc3)cc2C(=O)N([C@H](C)CO)C[C@@H]1C	/	/	/	-26.2[16.7 µM]	/	/
CNC[C@H]1OCCCC[C@@H](C)Oc2ccc(NC(=O)Nc3ccccc3)cc2C(=O)N([C@H](C)CO)C[C@@H]1C	/	/	/	-2.1[16.7 µM]	-11.2	/
C/C(=N\Nc1nc2ccccc2[nH]1)c1ccc(C)o1	7.1	-1.1	-52.4	/	/	-19.9
Cc1ccc(-c2sc(-c3ccccc3)nc2CC(=O)Nc2ccccc2F)cc1	-3.4	-8.8	16.5	1.4	5.4	4.0
c1cncc(CNc2ncnc3ccc(-c4ccoc4)cc23)c1	/	-14.1	12.5	47.4	-18.2	46.5*
Cc1noc(C)c1NC(=O)N(C)C[C@H]1Oc2ccc(NC(=O)C3CC3)cc2CC(=O)N([C@@H](C)CO)C[C@@H]1C	/	/	/	5.5[16.7 µM]	/	/
COc1cccc(S(=O)(=O)N2C[C@@H]3N[C@H](C2)C3c2ccc(/C=C/c3ccccc3)cc2)c1 (stereo partly drawn)	/	/	/	/	92.2*!	/
CS(=O)(=O)N1CCN(c2ccccc2NC(=O)C(c2ccccc2)c2ccccc2)CC1	2.1	-1.3	1.9	71.5*	/	-3.3
Cc1ccc(S(=O)(=O)NCC[C@@H]2CC[C@H](NC(=O)Nc3cccc(F)c3)[C@H](CO)O2)cc1	/	/	/	-14.9[16.7 µM]	12.4	/
CCSCCc1nnc(NC(=O)Nc2cccc(C(F)(F)F)c2)s1	7.3	-15.3	42.6	70.4*	105.8*	5.1
SMILES	NSD2 HMT inh	Glyco luc inh	Shn3 3UTR inh	Env fusion inh	PAX8 inh HTS	EBV LMP1 NFkB
C[C@H]1CN([C@@H](C)CO)S(=O)(=O)c2ccc(/C=C/c3ccccc3)cc2O[C@H]1CN(C)C(=O)Nc1cc(F)ccc1F	/	/	/	15.0[16.7 µM]	63.9*	/
Cc1csc(CNc2ncnc3ccc(-c4ccc5c(c4)OCO5)cc23)c1	/	-3.1	-7.0	60.7*	45.0	0.0
CCCC#Cc1ccc2c(c1)O[C@H](CN(C)S(=O)(=O)c1cccc(OC)c1)[C@H](C)CN([C@@H](C)CO)S2(=O)=O	/	/	/	-1.9[16.7 µM]	1.4	/
COc1ccc(C)c2sc(NC(=O)CCS(=O)(=O)c3ccccc3)nc12	8.8	-4.8	21.9	4.3	77.8*	-6.8
C[C@@H]1CN([C@H](C)CO)C(=O)Cc2cc(NC(=O)Cn3cnnn3)ccc2O[C@@H]1CN(C)C(=O)Nc1cccc2ccccc12	/	/	/	20.4[16.7 µM]	22.6	/
C[C@H](CO)N1C[C@H](C)[C@H](CN(C)C(=O)Nc2ccccc2)Oc2c(NC(=O)NC3CCCCC3)cccc2C1=O	/	/	/	/	8.4	/
CCN(CC)S(=O)(=O)c1ccc(N2CCCC2)c(NC(=O)Cc2cc(OC)c(OC)c(OC)c2)c1	8.7	1.7	15.4	96.9*	0.8	2.4
Cc1c(C(=O)N2CC3(CC(c4cccc(NC(=O)CC(c5ccccc5)c5ccccc5)c4)=NO3)C[C@@H]2C(N)=O)cc([N+](=O)[O-])cc1[N+](=O)[O-] (stereo partly drawn)	/	0.1	12.4	16.6	64.9*	-8.2
CCCCCCCn1c2c(c(=N)c3c1CCC3)CCCC2	10.1	12.1	43.7	71.8*	93.5*	40.9*
N#CC(c1ccc(Cl)cc1)c1cccc(Cl)n1 (stereo not drawn)	0.8	-0.4	3.7	-10.1	28.9	-6.5
C[C@H](CO)N1C[C@H](C)[C@@H](CN(C)C(=O)[C@H](Cc2ccccc2)N(C)C)OCc2ccccc2-c2c(n(C)c3ccccc23)C1=O	/	/	/	60.3*[16.7 µM]	-12.1	/
O=C(Cc1ccccc1)N[C@@H]1C=C[C@H](CC(=O)N2CCCCC2)O[C@@H]1CO	/	/	/	56.8*[16.7 µM]	-3.0	/
CS(=O)(=O)N1CC2(C1)[C@H](c1ccccc1)[C@H](CO)N2C(=O)C1CCC1	/	/	/	/	-5.0	/
O=C(c1cccc(S(=O)(=O)N2CCN(c3ccccc3)CC2)c1)N1CCCC(C(F)(F)F)C1 (stereo not drawn)	-1.2	-1.6	?	71.0*	8.0	22.1
O=[N+]([O-])c1cccc(-c2nnc(-c3ccccc3)o2)c1	-2.9	0.1	44.0	-51.2	-172.5	-33.7
C[C@H]1CN([C@@H](C)CO)C(=O)c2cccc(NC(=O)Nc3ccc(F)cc3)c2O[C@H]1CN(C)S(=O)(=O)c1ccc(Cl)cc1	/	/	/	/	66.7*	/
Cc1noc(C)c1NC(=O)Nc1ccc2c(c1)C(=O)N([C@H](C)CO)C[C@H](C)[C@@H](CN(C)C(=O)Nc1ccc3c(c1)OCO3)OCCCC[C@@H](C)O2	/	/	/	3.9[16.7 µM]	/	/
NC(=NCCCCCCN=C(N)/N=C(\N)Nc1ccc(Cl)cc1)/N=C(\N)Nc1ccc(Cl)cc1	/	-10.1	81.1	2.4	98.0*!	10.3
CCOc1ccc(NC(=S)NC(=O)/C=C/c2ccco2)cc1	-2.3	4.8	-31.3	-28.1	-3.5	-7.0
NC(=O)CC(NC(=O)Cc1ccc(Cl)cc1)c1ccc(NCCc2ccccc2F)c([N+](=O)[O-])c1 (stereo not drawn)	/	0.5	11.4	0.1	25.4	2.5
CO[C@H]1CN(C)C(=O)c2cc(NC(=O)C3CCOCC3)ccc2OC[C@H](C)N(Cc2nccs2)C[C@H]1C	/	/	/	74.3*	11.9	/
NCCCn1c(C(=O)c2cc(Cl)c(N)c(Cl)c2)c2ccc([N+](=O)[O-])cc2[n+]1[O-]	/	-11.6	5.6	-47.5	69.6*	32.5
CC(=NNC(=S)N1CCCCC1)c1cccc(C)n1	-0.4	-10.4	76.5	4.1	3.7	68.6*

Source: PubChem (Broad Institute)
